Out of some 360,000 compounds screened, about 7,500 (2.1%) were called active. Inconclusive results (about 20%) are left out. Calls come from the whole dose curve; as a rule, active = well fitted inhibition curve with a large enough effect; inconclusive = small, poorly fitted or top-dose-only effect, or effect the other way; inactive = flat fitted curve, though single readings scatter. What follows is part of a selection rich in actives, with near analogues and random picks from the rest. Entries that show only a call come without a potency.
assay: Nrf2 qHTS screen for inhibitors; settings: A549 ARE-Fluc reporter, luciferase luminescence, 18-24 h; series mostly up to 46 µM; note: nearly all actives have a fitted effect of over 60% in size
In short: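 Two sequential reads on A549 ARE_Fluc cells exposed to compound for 18-24 h: a CellTiter-Fluor fluorescence read for viability, then a luciferase luminescence read for Nrf2/ARE activity.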
Potency is the fitted concentration of half-maximal effect.

| Structure (SMILES) | Potency | activity change, negative = inhibition |
| --- | --- | --- |
| CCNC(=O)N(CC)C[C@H]1N[C@@](CC)(C(=O)OC)[C@H]2C(=O)N(Cc3ccccc3)C(=O)[C@@H]12 | inactive | – |
| CCOC(=O)N1CCN(C(=O)c2ccc(S(=O)(=O)Nc3cccc(C(F)(F)F)c3)cc2)CC1 | 18.4 µM (active) | – |
| Cc1cc(C)c(NC(=O)CSc2nc3ccncc3[nH]2)c(C)c1 | inactive | – |
| O=C(c1ccc(C(F)(F)F)cc1)N1CCC(c2nc(-c3ccc(S(=O)(=O)N4CCCC4)cc3)no2)CC1 | 7.31 µM (active) | – |
| Cc1ccc(C)c(N2CCN(C(=O)Cn3nc(C)c4sc5ccccc5c4c3=O)CC2)c1 | inactive | – |
| O=[S+]([O-])(c1ccc2c(c1)OCCO2)N1CCN([S+](=O)([O-])c2c(Cl)cc(Cl)cc2Br)CC1 | inactive | – |
| Cc1ccc(C)c(S(=O)(=O)N2CCN(c3ncnc4sccc34)CC2)c1 | 18.4 µM (active) | – |
| CC(C)c1ccc(NC(=O)Cn2c3ncccc3c(=O)n2-c2ccccc2)cc1 | inactive | – |
| NC1=NOC(=O)C1C1CCCCC1 (stereo not given) | inactive | – |
| CS(=O)(=O)N(CC(=O)N1CCCC1)Cc1ccccc1 | inactive | – |
| CCN1CCN(c2cc(C)c3cc(NC(=O)c4cc(Cl)ccc4OC)ccc3n2)CC1 | – | 12% [at 9.27 µM] (inactive) |
| Cc1nnc(N2CCC(C(=O)Nc3ccc(F)cc3)CC2)c2nn(-c3ccc(Cl)cc3)c(C)c12 | inactive | – |
| COc1ccc(S(=O)(=O)N2CCCCC2)cc1NC(=O)C1CC(=O)N(c2ccc3c(c2)OCCO3)C1 (stereo not given) | 23.1 µM (active) | – |
| COc1cc(C(=O)N2CCN(S(=O)(=O)c3ccc(C(C)C)cc3)CC2)ccc1OCC(=O)N1CCOCC1 | inactive | – |
| COc1ccc(C(=O)OCC(=O)c2ccc(C)c(S(=O)(=O)N3CCOCC3)c2)cc1OC | 20.6 µM (active) | – |
| COc1ccccc1CNC(=O)c1ccc(-n2c(C)cc3c2CCCC3)cc1 | inactive | – |
| CC1(C)C(=O)CCC2(C)C1=CCC1C2C(=O)CC2(C)C1CCC2(O)C(=O)CO (stereo not given) | inactive | – |
| COc1cc(C)cc(CN2CCC(Cc3ccccc3)CC2)c1O | inactive | – |
| O=C(CCCn1c(SCC(=O)c2ccccc2)nc2ccccc2c1=O)NCC1CCCO1 (stereo not given) | inactive | – |
| CCCN(CCC)CCCNC(=O)Cn1cc2c(n1)-c1c(oc(C(=O)N3CCCC3)c1C)CC2 | inactive | – |
| COc1ccc(C(CNC(=O)c2cccc(NS(=O)(=O)c3ccc(C)c(F)c3)c2)N2CCCC2)cc1 (stereo not given) | inactive | – |
| COc1ccc(CNC(=O)CCc2c(C)nn(-c3ccc(N4CCCC4)nn3)c2C)cc1 | inactive | – |

| Structure (SMILES) | Potency | activity change, negative = inhibition |
| --- | --- | --- |
| COc1ccc(NS(=O)(=O)c2ccc(O)c(C(=O)OCC(=O)NC3CCCCC3)c2)cc1 | inactive | – |
| COc1ccc(C(CNC(=O)c2ccc(S(=O)(=O)Nc3ccccc3C)cc2)N2CCOCC2)cc1 (stereo not given) | inactive | – |
| CC(=O)Nc1ccc(S(=O)(=O)Nc2nc(-c3ccc(C(C)(C)C)cc3)cs2)cc1 | inactive | – |
| COc1ccccc1N1CCN(S(=O)(=O)c2ccc(Cl)cc2)CC1 | inactive | – |
| COc1ccc(NS(=O)(=O)c2ccc(Oc3c(C#N)cccc3C#N)cc2)cc1 | 13 µM (active) | – |
| COc1ccc(NC(=O)CN2CCCN(Cc3ccccc3)S2(=O)=O)cc1 | inactive | – |
| CC(Nc1ncnc2ccc(-c3ccc4c(c3)OCO4)cc12)c1ccco1 (stereo not given) | inactive | – |
| O=C(NNC(=S)Nc1ccccc1)c1cccc(S(=O)(=O)N2CCOCC2)c1 | inactive | – |
| N#Cc1ccc(OC2=NS(=O)(=O)c3ccccc32)cc1 | inactive | – |
| O=C(COC(=O)C1CCCO1)Nc1nc(-c2ccc(F)cc2)cs1 (stereo not given) | inactive | – |
| COc1ccc(CCNc2nc(-c3cccc(NC(C)=O)c3)cs2)cc1OC | inactive | – |
| Cc1cc2c(cc1C)NC1(C[C@H]3CCC(=O)N4CC[C@@H](C1)[C@@H]34)C(=NC(C)(C)CC(C)(C)C)N2 (stereo not given in full) | inactive | – |
| COC(=O)c1c(NC(=O)CCN2CCOCC2)sc2c1CCCC2 | inactive | – |
| COc1ccc(CCNc2nc(-c3ccc(Cl)cc3)cc(C(F)(F)F)n2)cc1OC | – | -14.7% [at 9.27 µM] (inactive) |
| CN(C)S(=O)(=O)c1ccc(C(=O)NCC(C)(C)N2CCOCC2)cc1 | inactive | – |
| O=C(CCN1c2ccccc2Sc2ccccc21)Nc1ccccc1 | inactive | – |
| C=CCC1(CC=C)CCCN1C(=O)c1cc(COc2ccc(-n3cncn3)cc2)on1 | 8.2 µM (active) | – |
| O=C(N/N=C/c1ccccn1)c1cccc(NC(=O)c2ccc(Cl)cc2)c1 | 23.1 µM (active) | – |
| CN(C(=O)c1cccc(NC(=O)Cc2ccc(NC(=O)C3CCN(C(=O)C4CCCCC4)CC3)cc2)c1)C1CCC1 | inactive | – |
| COc1cc(OC)cc(C(=O)Nc2c(C(=O)Nc3ccc(F)cc3)oc3ccccc23)c1 | inactive | – |
| Cc1ccc(/C=C(\C#N)C(=O)Nc2cc(C)ccc2C)cc1 | inactive | – |
| CC(=O)O[C@]1(C(C)=O)CC[C@H]2[C@@H]3C=C(C)C4=CC(=O)CC[C@]4(C)[C@H]3CC[C@@]21C | 0.731 µM (active) | – |

| Structure (SMILES) | Potency | activity change, negative = inhibition |
| --- | --- | --- |
| O=C(c1ccccc1F)N1CCC(c2nc3c(nnn3Cc3cccc(F)c3)c(=O)[nH]2)CC1 | inactive | – |
| CCN1CCc2nc3sc(C(=O)Nc4ccccc4OC(F)(F)F)c(N)c3cc2C1 | inactive | – |
| CCCOC(=O)c1[nH]c2c(c1C)C(=O)CC(c1cccs1)C2 (stereo not given) | inactive | – |
| COc1ccc(N=C2C=CC(=O)O2)cc1 | inactive | – |
| CCCCNC(=O)CSc1nc2ccc(NC(=O)CSc3nnc(COc4ccccc4C)n3C)cc2s1 | inactive | – |
| COc1ccc(-c2csc(NC(=O)c3ccc(N4C(=O)CCC4=O)cc3)n2)cc1OC | inactive | – |
| CCCn1nnnc1NC(=O)COc1ccc(Cl)cc1C | 13 µM (active) | – |
| COc1ccc(C2NCCCC2c2ccccc2)cc1 (stereo not given) | inactive | – |
| COc1ccc(OC)c(/C=C/C(=O)c2ccc3c(c2)OCO3)c1 | inactive | – |
| Cc1ccc(Nc2c(-c3ccc(C)cc3)nc3cnccn23)cc1 | – | -2.28% [at 9.27 µM] (inactive) |
| O=C(CC(O)(C(F)(F)F)C(F)(F)F)Nc1ccc(Cl)c(Cl)c1 | 2.91 µM (active) | – |
| CCCCOc1ccc(C(=O)Nc2cccc(-c3nc4ccccc4o3)c2C)cc1 | inactive | – |
| Cc1onc(-c2c(Cl)cccc2Cl)c1C(=O)NNC(=O)c1c(-c2c(Cl)cccc2Cl)noc1C | inactive | – |
| CN(C)c1nc(N)nc(Cn2nnc(-c3ccc(C(F)(F)F)cc3)n2)n1 | inactive | – |
| COc1ccc(C2Nc3cccc(OC)c3C(=O)N2Cc2ccccc2)cc1COc1ccc(NC(C)=O)cc1 (stereo not given) | inactive | – |
| O=S1(=O)N=C(Oc2cccc(Br)c2)c2ccccc21 | inactive | – |
| NC(=O)c1c(NC(=O)CSc2nc(N)cc(=O)[nH]2)sc2c1CCCC2 | inactive | – |
| Cc1ccc(S(=O)(=O)c2cc3c(=O)n4cccc(C)c4nc3n(CCc3ccccc3)c2=N)cc1C | inactive | – |
| COc1ccc(NC(=O)C2CCCN(S(=O)(=O)c3cccc4cccnc34)C2)cc1 (stereo not given) | 23.1 µM (active) | – |
| O=C(CNC(=O)c1ccc(Cl)c(C(F)(F)F)c1)OC(C(=O)Nc1cc(C(F)(F)F)ccc1Cl)c1ccccc1 (stereo not given) | inactive | – |
| CCC(C)(C)c1ccc(Oc2ccc(NC(=O)COC(=O)C3=COCCO3)cc2)cc1 | 8.2 µM (active) | – |

— PubChem BioAssay AID504444 (National Center for Advancing Translational Sciences (NCATS), 2011)
